Laboratory results as given in the supplement of paper PMC6555819.

Legend:
Experiment in all cases: PBM binding z-score (relative to random genomic background probes); higher = stronger binding; sequences stand for … in GC…GCGATTGACAGCGTAGAATGAAGG
[1] = system: FXR:RXRa (NR concentration 270 nM, RXRa partner concentration 90 nM)
Summary of the method: (§1)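 Binding buffer was PBS pH 7.4 with 2% milk, 0.02% Triton X-100, 1 mM DTT, 0.2 mg/mL BSA and 0.4 mg/ml salmon testes DNA. In it, ligand-free nuclear receptor dimers were incubated 1 h on custom Agilent 4×180K protein-binding microarrays carrying double-stranded probes. Antibodies against each partner (one per run) detected binding, and z-scores were calculated against random background probes after regression normalization of scanned fluorescence.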

[2] = system: LXRa:RXRa (NR concentration 270 nM, RXRa partner concentration 90 nM)
Summary of the method: as §1

[3] = system: LXRa homodimer (NR concentration 270 nM)
Summary of the method: as §1

[4] = system: LXRb:RXRa (NR concentration 270 nM, RXRa partner concentration 90 nM)
Summary of the method: as §1

[5] = system: LXRb homodimer (NR concentration 270 nM)
Summary of the method: as §1

[6] = system: PPARa:RXRa (NR concentration 270 nM, RXRa partner concentration 90 nM)
Summary of the method: as §1

[7] = system: PPARg:RXRa (NR concentration 180 nM, RXRa partner concentration 90 nM)
Summary of the method: as §1

[8] = system: PPARg:RXRa 270nM:90nM, anti-RXR (NR concentration 270 nM, RXRa partner concentration 90 nM)
Summary of the method: as §1

[9] = system: PPARg:RXRa 30nM:10nM, anti-RXR (NR concentration 30 nM, RXRa partner concentration 10 nM)
Summary of the method: as §1

[10] = system: PPARg:RXRa 90nM:30nM, anti-RXR (NR concentration 90 nM, RXRa partner concentration 30 nM)
Summary of the method: as §1

[11] = system: PPARg:RXRa DBDmut IVT, anti-RXR (DBD mutation: RXRa K156A/R161A, NR concentration 270 nM, RXRa partner concentration 90 nM)
Summary of the method: as §1

[12] = system: PPARg:RXRa IVT, anti-PPARg (NR concentration 270 nM, RXRa partner concentration 90 nM)
Summary of the method: as §1

[13] = system: PPARg DBDmut:RXRa IVT, anti-PPARg (DBD mutation: PPARg1 K132A/R137A, NR concentration 270 nM, RXRa partner concentration 90 nM)
Summary of the method: as §1

[14] = system: PPARg DBDmut IVT, anti-PPARg (DBD mutation: PPARg1 K132A/R137A, NR concentration 270 nM)
Summary of the method: as §1

[15] = system: PPARg homodimer (NR concentration 180 nM)
Summary of the method: as §1

[16] = system: PXR:RXRa (NR concentration 270 nM, RXRa partner concentration 90 nM)
Summary of the method: as §1

[17] = system: PXR homodimer (NR concentration 270 nM)
Summary of the method: as §1

[18] = system: RARa:RXR (NR concentration 270 nM, RXRa partner concentration 90 nM)
Summary of the method: as §1

[19] = system: RARa homodimer (NR concentration 270 nM)
Summary of the method: as §1

[20] = system: RARb:RXRa (NR concentration 270 nM, RXRa partner concentration 90 nM)
Summary of the method: as §1

Sequence: TCATATAGGTAAAAGGTGAGAGTCGGTGTGGTAA
- PBM binding z-score [1]: 1.07
- PBM binding z-score [2]: 1.56
- PBM binding z-score [3]: -0.0844
- PBM binding z-score [4]: 1.55
- PBM binding z-score [5]: 0.0234
- PBM binding z-score [6]: 4.75
- PBM binding z-score [7]: 8.85
- PBM binding z-score [8]: 8.5
- PBM binding z-score [9]: 7.77
- PBM binding z-score [10]: 10
- PBM binding z-score [11]: 5.3
- PBM binding z-score [12]: 4.91
- PBM binding z-score [13]: 2.38
- PBM binding z-score [14]: 1.33
- PBM binding z-score [15]: 1.91
- PBM binding z-score [16]: 1.43
- PBM binding z-score [17]: 0.171
- PBM binding z-score [18]: 2.43
- PBM binding z-score [19]: 1.17
- PBM binding z-score [20]: 1.77

Sequence: GCGAGTGGGGCATCAGCAGGTTACCATAACTTAA
- PBM binding z-score [1]: -0.42
- PBM binding z-score [2]: -0.14
- PBM binding z-score [3]: -0.135
- PBM binding z-score [4]: 1.15
- PBM binding z-score [5]: 0.239
- PBM binding z-score [6]: 1.15
- PBM binding z-score [7]: 0.528
- PBM binding z-score [8]: 0.575
- PBM binding z-score [9]: -0.218
- PBM binding z-score [10]: 0.332
- PBM binding z-score [11]: 3.22
- PBM binding z-score [12]: 2.59
- PBM binding z-score [13]: -0.589
- PBM binding z-score [14]: -0.427
- PBM binding z-score [15]: 0.496
- PBM binding z-score [16]: 0.25
- PBM binding z-score [17]: -0.251
- PBM binding z-score [18]: 0.531
- PBM binding z-score [19]: -0.613
- PBM binding z-score [20]: 0.812

Sequence: GGAACGAGGGCACTCGAGTTGATAGCATGGCGAT
- PBM binding z-score [1]: 0.375
- PBM binding z-score [2]: 2.3
- PBM binding z-score [3]: -0.535
- PBM binding z-score [4]: -0.145
- PBM binding z-score [5]: -0.549
- PBM binding z-score [6]: 1.4
- PBM binding z-score [7]: 1.27
- PBM binding z-score [8]: 0.984
- PBM binding z-score [9]: -0.139
- PBM binding z-score [10]: 0.362
- PBM binding z-score [11]: 4.02
- PBM binding z-score [12]: 3.11
- PBM binding z-score [13]: 0.411
- PBM binding z-score [14]: -0.728
- PBM binding z-score [15]: -0.479
- PBM binding z-score [16]: 2.52
- PBM binding z-score [17]: -0.193
- PBM binding z-score [18]: 0.513
- PBM binding z-score [19]: -0.815
- PBM binding z-score [20]: 1.93

Sequence: ATCGAAAGGCCGTGAGGTGAGTATACAGAAAGGC
- PBM binding z-score [1]: 0.424
- PBM binding z-score [2]: 0.135
- PBM binding z-score [3]: -0.0346
- PBM binding z-score [4]: -0.0132
- PBM binding z-score [5]: -0.426
- PBM binding z-score [6]: 0.369
- PBM binding z-score [7]: 0.827
- PBM binding z-score [8]: 0.177
- PBM binding z-score [9]: 0.199
- PBM binding z-score [10]: -0.0286
- PBM binding z-score [11]: -0.822
- PBM binding z-score [12]: 0.492
- PBM binding z-score [13]: 0.487
- PBM binding z-score [14]: 1.17
- PBM binding z-score [15]: -0.238
- PBM binding z-score [16]: 0.0278
- PBM binding z-score [17]: -0.0636
- PBM binding z-score [18]: 0.885
- PBM binding z-score [19]: 0.0649
- PBM binding z-score [20]: 1.68

Sequence: TCATATCGGTAAAGGTGAAAGTCGAACGATATGA
- PBM binding z-score [1]: 0.139
- PBM binding z-score [2]: 1.31
- PBM binding z-score [3]: -0.173
- PBM binding z-score [4]: 1.35
- PBM binding z-score [5]: -0.304
- PBM binding z-score [6]: 2.77
- PBM binding z-score [7]: 1.89
- PBM binding z-score [8]: 3.12
- PBM binding z-score [9]: 3.8
- PBM binding z-score [10]: 3.48
- PBM binding z-score [11]: 1.56
- PBM binding z-score [12]: 2.05
- PBM binding z-score [13]: 0.818
- PBM binding z-score [14]: 0.266
- PBM binding z-score [15]: 0.769
- PBM binding z-score [16]: 0.507
- PBM binding z-score [17]: -0.566
- PBM binding z-score [18]: 1.62
- PBM binding z-score [19]: 0.00667
- PBM binding z-score [20]: 1.98

Sequence: GGAACGAGGGCAAAGTTGTTAGCATCTGTCGACG
- PBM binding z-score [1]: 0.763
- PBM binding z-score [2]: 0.635
- PBM binding z-score [3]: -0.337
- PBM binding z-score [4]: 0.517
- PBM binding z-score [5]: -0.419
- PBM binding z-score [6]: 2.61
- PBM binding z-score [7]: 3.61
- PBM binding z-score [8]: 4.82
- PBM binding z-score [9]: 2.96
- PBM binding z-score [10]: 4.84
- PBM binding z-score [11]: 3.85
- PBM binding z-score [12]: 3.57
- PBM binding z-score [13]: 0.128
- PBM binding z-score [14]: -0.75
- PBM binding z-score [15]: 0.469
- PBM binding z-score [16]: 0.802
- PBM binding z-score [17]: 0.198
- PBM binding z-score [18]: 0.675
- PBM binding z-score [19]: 0.0341
- PBM binding z-score [20]: 2.31

Sequence: TCATATAGGTAAAAGGTGGAAGTCGGTGTGGTAA
- PBM binding z-score [1]: 0.924
- PBM binding z-score [2]: 0.974
- PBM binding z-score [3]: 0.29
- PBM binding z-score [4]: 1.22
- PBM binding z-score [5]: 0.619
- PBM binding z-score [6]: 3.71
- PBM binding z-score [7]: 6.89
- PBM binding z-score [8]: 7.1
- PBM binding z-score [9]: 6.28
- PBM binding z-score [10]: 7.79
- PBM binding z-score [11]: 5.75
- PBM binding z-score [12]: 3.56
- PBM binding z-score [13]: 0.901
- PBM binding z-score [14]: 0.975
- PBM binding z-score [15]: 2.35
- PBM binding z-score [16]: 0.586
- PBM binding z-score [17]: 0.623
- PBM binding z-score [18]: 1.18
- PBM binding z-score [19]: 1.17
- PBM binding z-score [20]: 0.885

Sequence: GCAGACAGGTGAAACGAAGGTAACTCAGGGTGGC
- PBM binding z-score [1]: 0.0182
- PBM binding z-score [2]: 0.296
- PBM binding z-score [3]: -0.444
- PBM binding z-score [4]: 0.0431
- PBM binding z-score [5]: -1.08
- PBM binding z-score [6]: 0.924
- PBM binding z-score [7]: 0.836
- PBM binding z-score [8]: 0.16
- PBM binding z-score [9]: -0.263
- PBM binding z-score [10]: -0.133
- PBM binding z-score [11]: 0.963
- PBM binding z-score [12]: 0.555
- PBM binding z-score [13]: 0.0896
- PBM binding z-score [14]: -0.484
- PBM binding z-score [15]: -0.228
- PBM binding z-score [16]: 0.0362
- PBM binding z-score [17]: -0.595
- PBM binding z-score [18]: 0.681
- PBM binding z-score [19]: -0.536
- PBM binding z-score [20]: 0.818

Sequence: TCATATAGGTAAACAGGTGGAAGTCCGTAAGTTA
- PBM binding z-score [1]: 0.72
- PBM binding z-score [2]: 0.64
- PBM binding z-score [3]: 0.229
- PBM binding z-score [4]: 0.692
- PBM binding z-score [5]: 0.0407
- PBM binding z-score [6]: 1.43
- PBM binding z-score [7]: 1.16
- PBM binding z-score [8]: 2.43
- PBM binding z-score [9]: 4.15
- PBM binding z-score [10]: 3.06
- PBM binding z-score [11]: 4.42
- PBM binding z-score [12]: 3.02
- PBM binding z-score [13]: 0.862
- PBM binding z-score [14]: 0.82
- PBM binding z-score [15]: 1.12
- PBM binding z-score [16]: 0.46
- PBM binding z-score [17]: 0.859
- PBM binding z-score [18]: 0.577
- PBM binding z-score [19]: 0.928
- PBM binding z-score [20]: 0.625

Sequence: CCTAGTGGGCCATTCAGAGGTCATTGATCATATG
- PBM binding z-score [1]: 2.85
- PBM binding z-score [2]: 4.29
- PBM binding z-score [3]: 6.62
- PBM binding z-score [4]: 3.77
- PBM binding z-score [5]: 0.202
- PBM binding z-score [6]: 3.98
- PBM binding z-score [7]: 2.23
- PBM binding z-score [8]: 3.11
- PBM binding z-score [9]: 0.966
- PBM binding z-score [10]: 2.3
- PBM binding z-score [11]: 4.41
- PBM binding z-score [12]: 4.44
- PBM binding z-score [13]: 1.45
- PBM binding z-score [14]: 0.315
- PBM binding z-score [15]: 4.35
- PBM binding z-score [16]: 4.94
- PBM binding z-score [17]: 2.6
- PBM binding z-score [18]: 4.89
- PBM binding z-score [19]: 0.902
- PBM binding z-score [20]: 2.98
